{"source": "paper PMC7819943", "about": "“Rice protein-binding microarrays: a tool to detect cis-acting elements near promoter regions in rice”", "note": "Over roughly 39,000 sequences, “fluorescence intensity (a.u.)” has its median near 4,300; the highest 2% begin near 39,000. What follows is part of a selection rich in the highest values, with near analogues and random picks from the rest.", "data": [{"target": "T1, OsSMF1 (Oryza sativa, UniProt Q6ZLB0 1-436)", "T1 sequence": "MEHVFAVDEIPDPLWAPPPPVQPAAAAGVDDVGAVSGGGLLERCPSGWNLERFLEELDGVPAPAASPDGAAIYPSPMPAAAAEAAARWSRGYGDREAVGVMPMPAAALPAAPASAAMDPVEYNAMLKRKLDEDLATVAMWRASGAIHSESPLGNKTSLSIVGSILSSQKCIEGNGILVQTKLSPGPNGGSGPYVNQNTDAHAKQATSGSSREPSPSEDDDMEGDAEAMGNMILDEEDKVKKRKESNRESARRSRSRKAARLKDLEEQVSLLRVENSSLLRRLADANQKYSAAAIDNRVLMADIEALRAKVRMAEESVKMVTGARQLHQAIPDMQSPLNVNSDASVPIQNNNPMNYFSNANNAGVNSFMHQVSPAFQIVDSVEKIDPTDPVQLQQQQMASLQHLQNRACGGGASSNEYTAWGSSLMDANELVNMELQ", "test": "protein-binding microarray (RPBM); PBS, 2% BSA, 51.3 ng/ul salmon testes DNA, 50 uM zinc acetate, 200 nM TF, 25 C, 1 h; high values mean tight binding", "settings": "protein: recombinant; tags: N-terminal polyhistidine and DsRed monomer fusion (pET32a); chain copies: 2; label: CyDye5-dUTP incorporated in the synthesized complementary strand; 3' TTTTT single-stranded linker to array surface; dsDNA, one strand shown", "outline": "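An Axon 4000B scanner gave the binding signal as per-feature fluorescence intensity in arbitrary units. This followed washing of a custom Agilent array that had been incubated for 1 h at 25 °C with 200 nM protein in PBS, 2% BSA, salmon testes DNA and 50 µM zinc acetate. The proteins were transcription factors fused at the N-terminus to polyhistidine and DsRed, expressed in E. coli BL21-CodonPlus and purified on Ni–NTA.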", "values": [{"sequence": "ATTATGAGCCATGATTCTCTCATCATGCAATGTCCCAGCACGGAGTCACCTAGTGCAG", "binding signal": "22100 fluorescence intensity (a.u.)"}, {"sequence": "TATATATGCACCGAGACACATATGAATCATCACACGTCTTCGGAGTCACCTAGTGCAG", "binding signal": "3550 fluorescence intensity (a.u.)"}, {"sequence": "CGCCGCCTCACCAGCGCCACCTCCACCTCCACCTACGTCTCGGAGTCACCTAGTGCAG", "binding signal": "3270 fluorescence intensity (a.u.)"}, {"sequence": "TTGCAGCAGAATACTTACCACGACAGAATTTGAGGATCTACGGAGTCACCTAGTGCAG", "binding signal": "29500 fluorescence intensity (a.u.)"}, {"sequence": "CCAGCATCTGACACATCCTTTCCTAGCTGATCGACTCCATCGGAGTCACCTAGTGCAG", "binding signal": "3420 fluorescence intensity (a.u.)"}, {"sequence": "AGATCGACCAATGATACACACACAGCATATGAATCCTTTCCGGAGTCACCTAGTGCAG", "binding signal": "41400 fluorescence intensity (a.u.)"}, {"sequence": "GCATAAATGATGTGTTTCTGAATCCAATTACACACATGATCGGAGTCACCTAGTGCAG", "binding signal": "5020 fluorescence intensity (a.u.)"}, {"sequence": "AATACCGACGTGTCTAGACCTCAGCGACACACTGGAGCGTCGGAGTCACCTAGTGCAG", "binding signal": "5000 fluorescence intensity (a.u.)"}, {"sequence": "CGCGCGCGCCGCCGCCGGTCGGTAACGACGGCGACGATGACGGAGTCACCTAGTGCAG", "binding signal": "65500 fluorescence intensity (a.u.)"}, {"sequence": "ACGGACGGGCGTCGGCGCGGGCGATGACGGACTGACGACGCGGAGTCACCTAGTGCAG", "binding signal": "3490 fluorescence intensity (a.u.)"}, {"sequence": "GCGCCGCCGGCGCCGCGGCGCGGCCGATGACCACGCCGGACGGAGTCACCTAGTGCAG", "binding signal": "3490 fluorescence intensity (a.u.)"}, {"sequence": "TCCCCTTCTTCACCGATGCGGCGATGCGCGCGCCTTCTTCCGGAGTCACCTAGTGCAG", "binding signal": "27500 fluorescence intensity (a.u.)"}, {"sequence": "TATCATACAAATGACGACACCACACAAACGGCGGCCCAAGCGGAGTCACCTAGTGCAG", "binding signal": "4320 fluorescence intensity (a.u.)"}, {"sequence": "CAAGGCGGCCCAACCATCTTCGAAATGCGGCCCATGACGACGGAGTCACCTAGTGCAG", "binding signal": "39100 fluorescence intensity (a.u.)"}, {"sequence": "GAACGATGACGGCGCGATGGCCGCCGCCGTGGCGCGGACGCGGAGTCACCTAGTGCAG", "binding signal": "3210 fluorescence intensity (a.u.)"}, {"sequence": "GTGTTCGACGAAATGCCAACAAGGAACGTGGTGGCGTGGACGGAGTCACCTAGTGCAG", "binding signal": "3500 fluorescence intensity (a.u.)"}, {"sequence": "CCCACGGCGCAACGATGACGATGACGATGCCCTTCCGGCGCGGAGTCACCTAGTGCAG", "binding signal": "46900 fluorescence intensity (a.u.)"}, {"sequence": "CCATCCACCATTCACTTTCCCACCTACCTCCACTATTTATCGGAGTCACCTAGTGCAG", "binding signal": "3430 fluorescence intensity (a.u.)"}, {"sequence": "AATAATGGGCTGAAAATATGTGACGCGAGGCGAGGGTCCCCGGAGTCACCTAGTGCAG", "binding signal": "3260 fluorescence intensity (a.u.)"}, {"sequence": "CGCCAACACGACGCTGTGCCGTGGCGCGCCGACAATCATCCGGAGTCACCTAGTGCAG", "binding signal": "3600 fluorescence intensity (a.u.)"}, {"sequence": "ACATGCCGCTAGGAAATATCCCATCCGGTGCCTGTCTAGACGGAGTCACCTAGTGCAG", "binding signal": "3150 fluorescence intensity (a.u.)"}, {"sequence": "TTGCCGGTACTTTGGTACGTCATCCGTGTATAAGTCGGTTCGGAGTCACCTAGTGCAG", "binding signal": "5840 fluorescence intensity (a.u.)"}, {"sequence": "TCCGCGGCTCCGCGCTCTCCCCTCGCCGGTGTCACCGCTCCGGAGTCACCTAGTGCAG", "binding signal": "3390 fluorescence intensity (a.u.)"}, {"sequence": "GTGTTCCGCAGCGGCCGGGAGACGCGCCGGCTTGTCCCCTCGGAGTCACCTAGTGCAG", "binding signal": "42300 fluorescence intensity (a.u.)"}, {"sequence": "CTTGTGGCCGGCGCAGCCGCCGCACCCCTCCGACGTGTTCCGGAGTCACCTAGTGCAG", "binding signal": "5380 fluorescence intensity (a.u.)"}, {"sequence": "CTAACCACGCCCGCCACGTACGCCGCCTCTGGGACCCCGACGGAGTCACCTAGTGCAG", "binding signal": "5440 fluorescence intensity (a.u.)"}, {"sequence": "GCAGCATCTGTGATCTCTCAGTGGGACCCACGTGTCATTGCGGAGTCACCTAGTGCAG", "binding signal": "5010 fluorescence intensity (a.u.)"}, {"sequence": "CCCTGTCCTGAAACGCCGTGACGGCTTCTCCTTCTCCCTCCGGAGTCACCTAGTGCAG", "binding signal": "8960 fluorescence intensity (a.u.)"}, {"sequence": "GTCAGTGGCTCAGTGCCACCCGTAGTGTACTGCCACTCCGCGGAGTCACCTAGTGCAG", "binding signal": "3370 fluorescence intensity (a.u.)"}, {"sequence": "GTACTCCGTACTAGTAGTGGCACTCAATGTTCGGTATCTGCGGAGTCACCTAGTGCAG", "binding signal": "50200 fluorescence intensity (a.u.)"}, {"sequence": "CATATATATCTGACTAAAACGGTATATGTTGCACGTAGTGCGGAGTCACCTAGTGCAG", "binding signal": "3360 fluorescence intensity (a.u.)"}, {"sequence": "ATACTATGTTAATTTGTCTGTGTCCTAATGACGCACCATACGGAGTCACCTAGTGCAG", "binding signal": "4820 fluorescence intensity (a.u.)"}, {"sequence": "TTTACTGTAGCACCACATTGTCAAATTATGACGTAATTAGCGGAGTCACCTAGTGCAG", "binding signal": "5440 fluorescence intensity (a.u.)"}, {"sequence": "AACTTTGTTGTTGATGACGTTTTCAGTTGAAGTCGTTCACCGGAGTCACCTAGTGCAG", "binding signal": "7120 fluorescence intensity (a.u.)"}, {"sequence": "TGATTATTTGTGAAATAAAATGAGATAAAATGTGATTTTACGGAGTCACCTAGTGCAG", "binding signal": "28600 fluorescence intensity (a.u.)"}, {"sequence": "ATGCTATTATATAAGAGAAAATATAATGATGCTGGCCGTGCGGAGTCACCTAGTGCAG", "binding signal": "3240 fluorescence intensity (a.u.)"}, {"sequence": "GGATGATGTGACTTAATAACAGAAGAGAGAAATAATATTACGGAGTCACCTAGTGCAG", "binding signal": "40600 fluorescence intensity (a.u.)"}, {"sequence": "ATTTGTAAACAATGTTACTATCACTTTATCAGATGAAGAACGGAGTCACCTAGTGCAG", "binding signal": "34600 fluorescence intensity (a.u.)"}, {"sequence": "AACGTGCCACTTTACCTGACGTGATGAAACAATATTATCACGGAGTCACCTAGTGCAG", "binding signal": "3320 fluorescence intensity (a.u.)"}, {"sequence": "TGAACAATGTTACAAATCACTTTATCGGATGAAGAAATGACGGAGTCACCTAGTGCAG", "binding signal": "46400 fluorescence intensity (a.u.)"}, {"sequence": "CCAGGTCCCAGCCAGGGGTTTATTAGCTGATTCAAGACGTCGGAGTCACCTAGTGCAG", "binding signal": "14900 fluorescence intensity (a.u.)"}, {"sequence": "CTGGACAGGAAGCAAAGCTCCTGACACGCCCAGCCGTCCCCGGAGTCACCTAGTGCAG", "binding signal": "3220 fluorescence intensity (a.u.)"}, {"sequence": "ACCGCCATGTAGGTGCCACGTCATCGCCACGTGGAACGAACGGAGTCACCTAGTGCAG", "binding signal": "32700 fluorescence intensity (a.u.)"}, {"sequence": "CCGGATGACATGATGACACCGCTACCCATTAAGTTTCGTCCGGAGTCACCTAGTGCAG", "binding signal": "4050 fluorescence intensity (a.u.)"}, {"sequence": "TCACCCTGTCCTCGTCACGTCCCATTTTACATCCACCACCCGGAGTCACCTAGTGCAG", "binding signal": "6570 fluorescence intensity (a.u.)"}, {"sequence": "CCCATTGATGCTACAGAGAGTCCACGTCACCCTCGTCTGCCGGAGTCACCTAGTGCAG", "binding signal": "42800 fluorescence intensity (a.u.)"}, {"sequence": "CTCCTTCCATTTGTACCCACGTCTGCTGTCCATTGACCGGCGGAGTCACCTAGTGCAG", "binding signal": "6910 fluorescence intensity (a.u.)"}, {"sequence": "AGCTAGTACCTCACATGCATTCATCTTGCTTGCAATCCGTCGGAGTCACCTAGTGCAG", "binding signal": "45100 fluorescence intensity (a.u.)"}, {"sequence": "GAATCTAGTAGCTTGCATCCTTTACATCTTCTCATCCTGTCGGAGTCACCTAGTGCAG", "binding signal": "32700 fluorescence intensity (a.u.)"}, {"sequence": "GCTTGCTTGCTTGCATCCTCCTCACATTCACCACGAGGTTCGGAGTCACCTAGTGCAG", "binding signal": "3670 fluorescence intensity (a.u.)"}, {"sequence": "CATTCTTAATGTAAAATATGAATGTAAATGAAATGTATGCCGGAGTCACCTAGTGCAG", "binding signal": "3840 fluorescence intensity (a.u.)"}, {"sequence": "CACAAGTTCTCCTACGCTGACTCCTCTCTTGGAACTTCAGCGGAGTCACCTAGTGCAG", "binding signal": "5030 fluorescence intensity (a.u.)"}, {"sequence": "CCACTGGCGACCGCCACGTCGACCTGGCGTGGGACCTCATCGGAGTCACCTAGTGCAG", "binding signal": "8920 fluorescence intensity (a.u.)"}, {"sequence": "GTTAGCGTGGCATGCCACGTCATCTCACGAAGCGGGTTAGCGGAGTCACCTAGTGCAG", "binding signal": "18100 fluorescence intensity (a.u.)"}, {"sequence": "CTAATGCCACGTAAGTGCCACGTGGCATGAAAACCGGGTTCGGAGTCACCTAGTGCAG", "binding signal": "46300 fluorescence intensity (a.u.)"}, {"sequence": "CTGCACGTTACTCACGTGGCATCTCCAACTCTACCGCCAACGGAGTCACCTAGTGCAG", "binding signal": "7570 fluorescence intensity (a.u.)"}, {"sequence": "GGCCCACGTGGGTCCCACACTGACTCAGCTGCCACGTGGGCGGAGTCACCTAGTGCAG", "binding signal": "38600 fluorescence intensity (a.u.)"}, {"sequence": "CTGGCACGTAAGCGTTACCGTGGCATGCCACGTCATCTCACGGAGTCACCTAGTGCAG", "binding signal": "39600 fluorescence intensity (a.u.)"}, {"sequence": "TGACATGTGGGGCCCACGCTGACTCAGCCGCCACGTCAGACGGAGTCACCTAGTGCAG", "binding signal": "19600 fluorescence intensity (a.u.)"}, {"sequence": "GCATGCATTGCCTCTTGCTCGCCTACGTGGTAATGAAAACCGGAGTCACCTAGTGCAG", "binding signal": "6560 fluorescence intensity (a.u.)"}, {"sequence": "TATGCGTGGGTCACTGGGCCCACACGTCATCCTCACGTGGCGGAGTCACCTAGTGCAG", "binding signal": "49000 fluorescence intensity (a.u.)"}, {"sequence": "GGGGTGAAAATGAATTAGATGCCACGTGCAGGTTCGCATGCGGAGTCACCTAGTGCAG", "binding signal": "10000 fluorescence intensity (a.u.)"}, {"sequence": "CCCACGTGGGTCCCACGCTGACTCAGCCGCCACGTAGATCCGGAGTCACCTAGTGCAG", "binding signal": "25400 fluorescence intensity (a.u.)"}, {"sequence": "ATATGTGGGTCTCATGCTGACTCATCCGCCACGTCAGATACGGAGTCACCTAGTGCAG", "binding signal": "42600 fluorescence intensity (a.u.)"}]}]}
